This is an account of results in the supplement of paper PMC6555819.

This experiment deals with VDR:RXRa (NR concentration 270 nM, RXRa partner concentration 90 nM). Put plainly: PBM binding z-score (relative to random genomic background probes); higher = stronger binding; sequences stand for … in GC…GCGATTGACAGCGTAGAATGAAGG
On the procedure: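 Protein-binding microarray (Agilent 4x180K custom design, double-stranded 60-nt probes: 5' GC cap, 34-nt variable region, 24-nt constant primer region; full probe sequence given). Purified or IVT nuclear receptor:RXRα heterodimers (3:1 NR:RXRα, mostly 270:90 nM) or homodimers were incubated for 1 h in PBS with 2% milk and no ligand, then detected with Alexa488 antibodies. Fluorescence from o1-orientation probes (~5 replicates averaged) was converted to z-scores against 500 random hg19 background probes. Variable regions are seed direct-repeat (DR0–DR5) sites, all their single-nucleotide variants and half-site ablations.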
Regarding ATCGATAGGTCGACGAGGTGAGTATACACCGTTT, the PBM binding z-score was 2.96.

Take TCTCGGAGGACACGAAGGTCAGAGGTTTCCAGAG: the PBM binding z-score turned out to be 2.59.

Take CCTACTGGGCCACCAGGTCATTGATATCAACGTT: the PBM binding z-score worked out at 1.97.

With CCAACGAGGGCATGAGTTGATAGCAAATGCCGAT, the PBM binding z-score worked out at 1.09.

CGAACTAGGTCAGAACATGACAGTGAAGGATGAT had a PBM binding z-score of 0.229.

The sequence TGAATGAGGTTATAAGATCAGGCAACGTTGCAAA had a PBM binding z-score of 0.915.

As for ATCTCTAGGTAAAGATAGTTCACTGAATGCAAAT, the PBM binding z-score was determined as 1.37.

The sequence TCAGACATGTGAAGGTAACTCAGGTACGCAGTCG yielded a PBM binding z-score of 0.627.

Regarding TAGCCTAGGTCATTGGGCCATTATAGTACGCATC, the PBM binding z-score is 2.54.

In turn, GCTCGGAGGACAAGGTCAGAGCATTGTCCGTAGA came in with a PBM binding z-score of 1.5.

ATGTCTAGGTAAAGATAGTTCAGTGAATGCAAAT displayed a PBM binding z-score of 0.565.

Sequence CCGAGTAGGTTATGGGGCATTCCGGCAACGGTGA gave a PBM binding z-score of -0.216.

Sequence GTACCATGGTGAATAGGTCGTTGATGAGTAGGCG came in with a PBM binding z-score of -0.0102.

AGAACGAGCGCACGCTGAGTTGATAGCAGAGTAG: the PBM binding z-score is -0.801.

Regarding TCTGCTAGGTCAGTTGCTCAGCTAACGAGCTGCC, the PBM binding z-score was -0.466.

AGAACGACGGCACGCTGAGTTGATAGCAGAGTAG returned a PBM binding z-score of -0.301.

As for GCCTGTAGATCAAGGTTAAGAAAGACTAAGCTAA, the PBM binding z-score is 0.142.

CGAACTAGGTCATCTAGGACAGTGAATACATTGA had a PBM binding z-score of 3.73.

Sequence ACAGACAGGTGAGTGAAGGTAACTTAGCTGGACG showed a PBM binding z-score of -0.357.

Sequence AGAATGAGGCTACCAAAGATCAGGGAAACGCTTG yielded a PBM binding z-score of -0.544.

The sequence TCTGCTAGGTCGGTTGGTCAGCTAACGAGCTGCC had a PBM binding z-score of -0.462.

CTCGAAAGGTCGTTCTCAGGTGAGTATACCAAAC returned a PBM binding z-score of 3.95.

The sequence ATCTCTAGGTAAAGTTCAGAGAAAGATCGATAGA displayed a PBM binding z-score of 1.41.

For the sequence GTGACTGGGGCAAAGCAGGTTACCATAAGGTTGG, the PBM binding z-score is 0.488.

The sequence ATCTCTAGGTAAAGTACAGTGAAAGATCGATAGA came in with a PBM binding z-score of -0.177.

With TATACAGGGTCAAAGTCCAGAGTACGAATGTCGA, the PBM binding z-score worked out at 5.09.

Take CCGACTGGGGCAATGGTTACCATACTCAGTACGA: the PBM binding z-score was -0.604.

On to CAAACTAAGTCACGAAAGGTCAAAGTCGAATGAC, for which the PBM binding z-score is 5.34.

CGTCAAAGTTCAACTAAGGTAACGAAAAGCACGC returned a PBM binding z-score of 4.64.

Turning to ATATGTAGGTTACATCCGGGTCGTTCAGGCTATG, the PBM binding z-score came out at 2.52.

For the sequence CCTTACGGTTCAAGGTTATAGCACGGGTGGTACG, the PBM binding z-score came to 2.72.

GCTTACGGGTCACAGGTTATAGCATGAATAGAAT returned a PBM binding z-score of 3.9.

In turn, TCGAGAAGGTTAGGGGCATTCAGAATGGCGTCGA gave a PBM binding z-score of 1.12.

CGAACTAGGTCATTGACAGGAGAGTGAATAGTAA came in with a PBM binding z-score of 1.62.

TTACCAAGGTGAGCTGAGGTCGTGGATCCAACTC came in with a PBM binding z-score of 3.37.

CGAACTAAGTCAAGGACAGTGAATCTCCGCACGC displayed a PBM binding z-score of -0.36.

CCTACTGGGCCAAAAAGGTCATTGAGGCCGATAA: the PBM binding z-score is 6.03.

For CCGACTGGGGCATAAAGTTACCATAAGCCAGCCC, the PBM binding z-score was -0.432.

Take ATATGTAGGTTAAGGGTCACTCAGGTTGGTTCGC: the PBM binding z-score was determined as 5.43.

Sequence TCTTCTAGATCAGCAGGTTAAGAAAGCTGGCCAA registered a PBM binding z-score of 0.175.
